Cruzain Triton = blocks cruzain activity in presence of Triton detergent; purified cruzain, Z-FR-AMC fluorescence, 0.01% Triton; Potency, µM, inactives show max response, negative = inhibition, usual class: inhibitors; 0.43% of 200,000 active;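 further: plate controls were neutral wells for no effect and buffer without enzyme for full effect; nearly all actives have a fitted effect of over 40% in size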
Target sequence (P25779 123-467 limits assumed): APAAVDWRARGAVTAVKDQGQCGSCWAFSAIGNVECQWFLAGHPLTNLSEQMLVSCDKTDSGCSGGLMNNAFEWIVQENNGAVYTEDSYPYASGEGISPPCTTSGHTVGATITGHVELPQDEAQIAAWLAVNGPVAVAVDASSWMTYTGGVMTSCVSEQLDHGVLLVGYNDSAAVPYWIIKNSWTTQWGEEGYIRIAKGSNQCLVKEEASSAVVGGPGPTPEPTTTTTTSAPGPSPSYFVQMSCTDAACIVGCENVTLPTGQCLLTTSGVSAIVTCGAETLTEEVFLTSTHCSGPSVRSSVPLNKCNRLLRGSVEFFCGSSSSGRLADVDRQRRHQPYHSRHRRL
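Detergent-containing arm of a paired screen for aggregation-based inhibition: 0.01% Triton X-100 present. Cruzain at 1.5 nM cleaved 2 uM Z-FR-AMC at pH 5.5 with 5 mM DTT; AMC fluorescence gain over 60 s measured activity.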
Cruzain inh noDet = cruzain (T. cruzi) inhibition without detergent. P25779. purified cruzain, Z-FR-AMC fluorescence, no detergent. Potency, µM, inactives show max response, negative = inhibition, usual class: inhibitors. 2.3% of 200,000 active. AID 1476;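 further: plate controls were enzyme without inhibitor for no effect and buffer without enzyme for full effect; nearly all actives have a fitted effect of over 40% in size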
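Purified cruzain at 1.5 nM, pre-incubated 15 min with compound at room temperature in 100 mM sodium acetate pH 5.5, 5 mM DTT, 0.00005% Triton X-100. Reaction started with 2 uM Z-FR-AMC; AMC fluorescence increase over 60 s gives rate.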
Active calls of the source: *; ? = inconclusive. Compounds with a hit are over-represented: about 2.4% of the library has one in this group of screens. The call rests on the fitted dose curve; in most records, active means well fitted curve in the direction sought with a large enough effect; inconclusive means small, poorly fitted or top-dose-only effect, or another doubt; inactive means no such curve, though single readings can be large; an effect the other way counts as inactive or inconclusive. Potency means the concentration at half of the fitted maximal effect.

SMILES	Cruzain Triton	Cruzain inh noDet
Cn1c(SCC(=O)Nc2ccc3c(c2)oc2ccccc23)nnc1-c1ccccc1	0%	13µM*
CSc1nsc(/C=C/Nc2ccc(C)cc2)c1C#N	-1%	3.2µM*
COc1cc2oc(=O)cc(-c3ccc(-c4ccc(C)cc4)cc3)c2c(OC)c1OC	3%	3%
Cc1cc(C)cc(-n2c(SCC(=O)NCc3ccc(F)cc3)nc3c([nH]c4ccccc43)c2=O)c1	-1%	5%
N#Cc1ccc(Cl)cc1NC(=O)COC(=O)[C@H](CCC(N)=O)NC(=O)c1ccc(F)cc1	20µM*	20µM*
COc1ccc(NC(=O)C2CC(=O)n3cnnc3S2)cc1 (stereo not drawn)	7%	-1%
N/N=c1\sc2ccccc2n1-c1ccccc1	-3%	16µM*
Cc1cc(-c2csc(NC(=O)c3ccc(=O)n(C)n3)n2)c(C)n1CC1CCCO1 (stereo not drawn)	-9%	?
Cc1ccc2c(c1)n([O-])c1c([n+]2=O)CCCC1	6%	-4%
COc1ccc(C(=O)N2c3ccccc3C=CC2C#N)cc1 (stereo not drawn)	-14%	-1%
Cc1cccc(S(=O)(=O)c2c(N)n(/N=C/c3ccccc3)c3nc4ccccc4nc23)c1	1%	4µM*
Cc1cc2nn(-c3cccc4ccccc34)nc2cc1N	-3%	16µM*
COc1ccc(-c2ccc(-c3cc(=O)oc4cc(C)cc(C)c34)cc2)cc1	0%	?
CCOc1ccccc1N1Cc2cc(C)c(C)cc2C1	3%	25µM*
Cc1ccccc1CN1C(=O)c2ccccc2Sc2ccc(C(=O)NCc3cccs3)cc21	0%	?
COc1ccccc1NS(=O)(=O)c1cc([N+](=O)[O-])ccc1N/N=C/c1c(C)[nH]c2ccccc12	0%	7.9µM*
CC(C)(O)[C@H](O)COc1c2occc2cc2ccc(=O)oc12	0%	0%
O=C(CN1C(=O)c2ccccc2C1=O)OC(C(=O)c1ccc(Cl)cc1)c1ccccc1 (stereo not drawn)	2%	32µM*
O=Cc1ccc(Cl)cc1Cl	-2%	-9%
S=C(S)NCCN1CCNCC1	2%	-2%
COc1ccc(NS(=O)(=O)c2cccc(C(=O)N/N=C(\C)c3ccc(-n4ccnc4)cc3)c2)cc1	1%	-12%
Cc1ccccc1-n1c(SCC(=O)N/N=C/C=C/c2ccccc2[N+](=O)[O-])nc2ccccc2c1=O	-1%	?
O=C(Cc1nnc(NC(=O)Nc2ccc(Cl)cc2)s1)NCc1ccccc1	1%	10µM*
O=C(CCCOc1ccc(Cl)cc1Cl)NNC(=O)c1ccc(NC(=O)c2ccccc2)cc1	-4%	4µM*
C/C(CCN1CCc2nc(-c3ccccc3)c(-c3ccccc3)cc2C1)=N\O[C@@H](C)c1cc(-c2c(C)cc(C)cc2C)no1	-2%	20µM*
SMILES	Cruzain Triton	Cruzain inh noDet
COC(=O)c1cccc(C23CC4(C2)[C@H](CN(CC2CCCCC2)[C@@H]4c2ccccc2)C3c2ccc(C(F)(F)F)cc2)c1 (stereo partly drawn)	1%	?
COC(=O)[C@H]1O[C@@H](c2cc(OC)c(C)c(OC)c2O)[C@H](C)[C@@H](O)[C@H]1C	2%	7%
CCCc1cc(=O)[nH]c2nnc(SCC(=O)Nc3cccc(C)c3)n12	-3%	1%
CC(C)(C)C(=O)CP(=O)(O)O	-1%	-1%
N#Cc1c(NC(=O)CSc2nc3c(c(C(F)(F)F)n2)CCc2ccccc2-3)sc2c1CCCC2	-3%	7.9µM*
O=c1nc(Nc2ccccc2)sc2ccc([N+](=O)[O-])cc12	-3%	10µM*
O=C(O)C1NCCc2ccccc21 (stereo not drawn)	4%	10%
Oc1oc(-c2ccccc2)nc1C=Nc1cccc2ccccc12	-5%	?
CCCOc1ccc(C(=O)NNC(=S)NC(=O)c2cc(-c3ccc(Cl)cc3)nc3ccccc23)cc1	3%	?
CCOC(=O)Nc1cc(C)ccc1OC	8%	-12%
CCOc1cc(/C=N/NC(N)=O)ccc1OC(=O)c1ccc(C)cc1	-3%	4%
Cc1n[nH]c(=S)n1/N=C/c1ccccc1OCc1ccc(Cl)cc1Cl	-1%	16µM*
Nc1nonc1C(=O)N/N=C/c1ccc(-c2cccc([N+](=O)[O-])c2)o1	-11%	-16%
COc1cccc(C(=O)Nc2cccc(C(=O)OCc3cc(=O)n4nc(C5CC5)sc4n3)c2)c1	0%	-4%
O=C(O)c1cc(NS(=O)(=O)c2ccc(N3CCOCC3)c([N+](=O)[O-])c2)cc(C(=O)O)c1	-4%	-6%
O=C(CNC(=O)c1ccc(Br)cc1)NCCc1nc2ccccc2[nH]1	-9%	8%
NC(=O)C/C=C\CC(N)=O	2%	28%
Nc1cc(OC(=O)c2ccco2)nn1S(=O)(=O)c1ccc(F)cc1	25µM*	20µM*
CC1CCCCN1S(=O)(=O)c1ccc2c(c1)oc(=O)n2CC(=O)Nc1ccc(Cl)cc1 (stereo not drawn)	1%	-3%
CC1Cc2ccccc2N1c1ncnc2c1nnn2Cc1ccccc1 (stereo not drawn)	-24%	?
CC(=O)Nc1nonc1-c1nnc(SCC(=O)Nc2cc(C)ccc2C)n1-c1ccccc1	-1%	?
CCc1ccccc1NC(=O)Cn1c(=O)n(Cc2ccc3c(c2)OCO3)c(=O)c2ccc(C(=O)NC3CCCCC3)cc21	5%	-9%
O=C(Oc1ccccc1)N1CCC2(CC1)CCN(c1ccccn1)CC2	-2%	-20%
O=S(=O)(c1ccc(NC(=S)NCCC(c2ccccc2)c2ccccc2)cc1)N1CCOCC1	-12%	25µM*
Cc1ccc(-c2nc3cc(C(C)C)ccc3o2)cc1NC(=O)c1cc2ccccc2o1	-1%	?
SMILES	Cruzain Triton	Cruzain inh noDet
CN(C)C(=O)c1ccc(-c2ccc3ncnc(N4CCNCC4)c3c2)cc1	0%	-7%
O=C(COC(=O)/C=C/c1ccc2c(c1)OCO2)Nc1ccc(S(=O)(=O)N2CCCC2)cc1	-9%	32µM*
CCc1cc2ccc(OC)cc2nc1SCC(=O)Nc1cc(C)on1	7%	10µM*
O=C(Nc1ncc(Cc2ccccc2Cl)s1)c1ccc2c(c1)CC(c1ccccc1)OC2=O (stereo not drawn)	-2%	32µM*
COc1ccc(OCc2nc(C#N)c(NCc3ccccc3Cl)o2)cc1	1%	9%
O=C(O)CCCc1ccc2ccc3ccccc3c2c1	3%	4%
Cc1ccc(NC(=O)Cn2c(=O)n(Cc3nc(-c4ccccc4)no3)c(=O)c3ccccc32)cc1C	-3%	-21%
CC(C)c1ccccc1NC(=O)COc1ccc2c(=O)c(Oc3ccc4ccccc4c3)coc2c1	-3%	32µM*
COc1ccc(S(=O)(=O)Nc2ccc(F)cc2)cc1N(C)S(=O)(=O)c1ccc(Cl)cc1	-3%	20µM*
CCn1c(=O)c(C(=O)NNS(=O)(=O)c2ccc(C)cc2)c(O)c2ccccc21	-7%	0%
COCCN1CN=C(Nc2nc(C)c3ccc(C)cc3n2)NC1	-16%	-12%
Cc1ccc2cc(CN(C)C(=O)c3cccc(Cl)c3)c(=O)[nH]c2c1	-3%	-12%
Cc1cc(NC(=O)c2cc(-c3cccc(Cl)c3)on2)no1	5%	20µM*
CCN(CC)c1ccc(/C=N/NC(=O)c2cccc(S(=O)(=O)Nc3ccccc3OC)c2)c(O)c1	-4%	20µM*
Cc1ccc(C)c(NC(=S)NC(NC(=O)N(C)C)C(Cl)(Cl)Cl)c1 (stereo not drawn)	6%	-6%
O=C1CC(SCc2nc3ccccc3[nH]2)C(=O)N1c1ccc(Cl)cc1 (stereo not drawn)	-9%	-3%

High-throughput results as filed in PubChem BioAssay.
